The list is not random: actives were taken first. Their share in the collection is about 21%.
DT40 TDP1 no CPT – qHTS for Inhibitors of human tyrosyl-DNA phosphodiesterase 1 (TDP1): qHTS in cells in absence of CPT; Potency, µM (top dose mostly 46.2 µM), without a hit: at the top dose activity change, negative = growth inhibition, usual class: inhibitors; DT40 Tdp1-/- hTDP1 cells, no CPT, ATP luminescence, 48 h; hit rate 15% among 420,000; note: potency is the fitted concentration of half-maximal effect; % is set by controls: 0 for no effect and ±100 for the full control effect; nearly all actives have a fitted effect of over 55% in size
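Readout: luminescence from CellTiter-Glo after 30 min in the dark at RT. Cells: DT40 Tdp1-/- with stable hTDP1, 400/well. Exposure: compounds alone, ≥48 hr, 37 °C.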
ClpP mod – qHTS Assay for Activators of ClpP; ATP-dependent Clp protease proteolytic subunit (Bacillus subtilis (strain 168)), P80244; purified B. subtilis ClpP, FRET peptide cleavage, 20 min; Potency, µM (top dose mostly 57.5 µM), inactives show at the top dose activity change, negative = active; hit rate 1.9% among 340,000; AID 651965, 2013; active = well fitted falling curve with a large enough effect; inconclusive = small, poorly fitted or top-dose-only effect; inactive = no such curve, though single readings can be large or run the other way; note: potency is the fitted concentration of half-maximal effect; the source files actives as falling curves though it sought activators and does not explain the sign; nearly all actives have a fitted effect of over 65% in size
Target sequence (P80244 whole entry, looked up): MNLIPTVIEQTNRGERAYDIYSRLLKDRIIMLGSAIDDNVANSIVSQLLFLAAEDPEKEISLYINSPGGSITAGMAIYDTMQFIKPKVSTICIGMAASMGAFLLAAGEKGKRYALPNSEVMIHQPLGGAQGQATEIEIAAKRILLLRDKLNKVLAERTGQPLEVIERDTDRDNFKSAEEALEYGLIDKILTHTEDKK
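ClpP 10 microg/mL final, pH 8 Tris/KCl buffer with BSA, glycerol, Tween-20; compound pinned in; FRET-FV substrate; RT 20 min; Ex320/Em430; ΔFRET vs ADEP 5.8 microM, DMSO, no enzyme.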
DRD3 antagonist – D3 dopamine receptor (human) antagonism; hit rate 2.5% among 360,000; P35462; D3R cells, DiscoveRx beta-arrestin luminescence, antagonist mode; stronger effect = lower value; max response, negative = inhibition, %; AID 652054; in the data active = max response below about -50%; inconclusive = no clear call, values can overlap the other calls; note: % is set by controls: 0 for no effect and ±100 for the full control effect
Target sequence (P35462 whole entry, looked up): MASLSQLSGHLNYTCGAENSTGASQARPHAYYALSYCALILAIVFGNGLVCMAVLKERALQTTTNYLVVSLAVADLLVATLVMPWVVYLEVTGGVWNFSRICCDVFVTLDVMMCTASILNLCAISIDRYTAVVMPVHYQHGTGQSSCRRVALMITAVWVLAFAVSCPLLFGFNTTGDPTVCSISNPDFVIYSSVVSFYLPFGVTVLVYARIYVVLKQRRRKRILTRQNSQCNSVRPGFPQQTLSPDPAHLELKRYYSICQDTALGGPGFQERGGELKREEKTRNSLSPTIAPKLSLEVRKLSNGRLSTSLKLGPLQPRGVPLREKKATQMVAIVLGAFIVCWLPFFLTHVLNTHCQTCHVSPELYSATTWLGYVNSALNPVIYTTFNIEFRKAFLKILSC
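Cells plated overnight at 1500 cells/well, then exposed to library compounds with dopamine controls for 90 minutes at 37 degrees C. DiscoveRx reagent added for 30–60 minutes at room temperature; luminescence read, quantitative HTS format.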
DT40 TDP1 CPT – growth inhibition of DT40 Tdp1-/-;hTDP1 cells with camptothecin (screen for TDP1 inhibitors) | chicken DT40 Tdp1-/-;hTDP1 cells + 20 nM CPT, ATP luminescence, 48 h | Potency, µM (titrated, usually from 46.2 µM), for the others: at the top dose activity change, negative = growth inhibition, usual class: inhibitors | hit rate 12% among 420,000 | AID 686979; note: potency is the fitted concentration of half-maximal effect; % is set by controls: 0 for no effect and ±100 for the full control effect; nearly all actives have a fitted effect of over 55% in size
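Chicken DT40 Tdp1-/- cells complemented with human TDP1, 400 cells/well, exposed to compounds plus 20 nM camptothecin for at least 48 h at 37 C; viability read as ATP content by CellTiter-Glo luminescence.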
IL1B secr inh – blocks inflammasome-driven IL-1 beta release | THP-1 LPS/ATP IL-1B secretion, AlphaLISA, 16 h; stronger effect = lower value | activity change, % at 57.5 µM | hit rate 4.7% among 360,000 | AID 743279; in the data active = activity change below about -50%; inconclusive = mostly about -30% to -49%; note: % is set by controls: 0 for no effect and ±100 for the full control effect
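THP-1 cells pretreated 1 hr with compounds (up to 57.5 uM final), then stimulated with LPS (250 ng/mL final) plus ATP (1.25 mM final); secreted IL-1B measured by AlphaLISA after 16 hr, decreased signal indicating inhibition.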
DRD3 agonist – activates the human D3 dopamine receptor | P35462 | D3R DiscoveRx beta-arrestin cells, luminescence, 90 min | hit rate 0.58% among 410,000 | max activation, %; in the data active = max activation above about 30%; note: 0% is about no effect
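Agonist mode: compounds and dopamine controls were applied to plated cells for 90 min at 37 degrees C after an overnight attachment at 1500 cells/well. Luminescent read-out followed 30 - 60 minutes at room temperature with DiscoveRx detection reagent.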
Active calls of the source: *; ? = inconclusive; / = not tested or not shown; [ ] = another dose, or the depositor's remark. Unless noted, calls come from the whole dose curve; as a rule, active = well fitted inhibition curve with a large enough effect; inconclusive = small, poorly fitted or top-dose-only effect; inactive = flat fitted curve, though single readings scatter.

SMILES | DT40 TDP1 no CPT | ClpP mod | DRD3 antagonist | DT40 TDP1 CPT | IL1B secr inh | DRD3 agonist
CCC1=Nc2cc(C(=O)NCC3CCCO3)ccc2Sc2ccc(Cl)cc21 (stereo unspecified) | 4.1µM* | 3% | -2 | 3.7µM* | 114 | 1
Cc1cccc(NC(=S)N(CCCN2CCCC2)Cc2cccn2Cc2ccc(Cl)cc2)c1 | 16µM* | / | -28 | ? | -87* | -15
Cc1cc(C)n2nc(C(=O)OCC(=O)N(C)Cc3ccccc3)nc2n1 | -1% | / | 8 | -1% | 1 | 5
CCN(C(=O)C(C)OC(=O)CCCNC(=O)c1ccc(Cl)cc1)c1ccccc1 (stereo unspecified) | 21µM* | 1% | 7 | ? | -3 | 4
O=C1C2C(c3ccccc3)CC=CC2[C@H](c2ccc3ccccc3c2)N1Cc1ccccc1 (stereo partly specified) | 23µM* | -11% | -21 | 21µM* | -20 | -34
N#Cc1cccc(-c2nc(NCc3cccs3)c3ccccc3n2)c1 | -1% | / | / | 2% | / | /
Fc1ccccc1OCCCCN1CCCCC1 | 12% | 1% | -81* | 2% | 15 | -19
O=C(Nc1ccc(Br)cc1F)c1cc(S(=O)(=O)NC2CCCC2)ccc1F | 16µM* | -3% | / | 21µM* | / | -8
COc1ccc(NC(=O)NCCCN2CCC(Cc3ccccc3)CC2)cc1 | ? | -1% | ? | ? | ? | -18
FC(F)(F)c1cccc(-c2nnc(-c3ccccc3)c(N3CCOCC3)n2)c1 | 16µM* | 1% | -14 | 18µM* | -26 | -32
COc1ccccc1Oc1ccc(N/C=C/C(=O)c2ccco2)cc1 | 18µM* | / | 5 | ? | -52* | 2
CC(=O)c1c(N2CCN(Cc3ccccc3)CC2)nc(=S)n(-c2ccccc2)c1C | 23µM* | -1% | -12 | ? | -19 | -16
CC1CCCC(NC(=O)c2ccc3c(c2)NC(=O)CS3)C1C (stereo unspecified) | ? | 0% | 10 | -21% | -10 | -3
Cc1cc(=O)oc2cc(OC(C)C(=O)N3CCCc4ccccc43)ccc12 (stereo unspecified) | ? | ? | -17 | ? | -10 | -9
Cc1cccc(C)c1-n1nnnc1C(c1ccnc2ccccc12)N1CCN(C(=O)OCc2ccccc2)CC1 (stereo unspecified) | 16µM* | 1% | 17 | ? | 12 | 2
COc1cc(C2C(C#N)=C(N)N(Nc3ccccc3)C3=C2C(=O)CC(C)(C)C3)ccc1OCc1cccc(F)c1 (stereo unspecified) | ? | -8% | 2 | ? | -52* | -6
Cc1ccc(-n2ncc3c(=O)n(CC(=O)N4CCN(c5ccccc5F)CC4)cnc32)cc1C | -20% | -3% | -17 | -27% | 15 | -9
Cn1nc(C(C)(C)C)cc1N1C(=O)CCC1(C)C(=O)NC1CCCCC1 (stereo unspecified) | 0% | -1% | -16 | -8% | 37 | -8
CCCCc1c(C)nc2ccc(OC)cc2c1SCCC(=O)O | -17% | / | -13 | 5% | 51 | 5
COc1ccc(CNC(=O)C/C(C)=N/NC(=O)COc2ccc(C)cc2Br)cc1 | 3.7µM* | / | 6 | 2.3µM* | 57 | -6
CN(C)c1ccc(/C=C/c2ccc3cc(F)ccc3n2)cc1 | 10µM* | -4% | / | ? | / | /
Cc1ccc(NC(=O)N2CCN(C/C=C/c3ccccc3)CC2)cc1 | 1% | -1% | -4 | -2% | -8 | -6
COCCCNC(=O)C[C@@H]1C[C@@]2(C(=O)OC)CCCCC=C2N(CCC2=CCCCC2)C1=O | 16µM* | 1% | -19 | ? | 1 | -14
COc1ccc(-n2nnnc2C2CCN(S(=O)(=O)c3cccc(C(F)(F)F)c3)CC2)cc1 | -14% | -1% | / | -19% | / | -5
Cc1cccn2c(=O)c3cc(C#N)c(=N)n(CCN4CCOCC4)c3nc12 | 1% | 16µM* | 16 | -4% | -12 | -3
SMILES | DT40 TDP1 no CPT | ClpP mod | DRD3 antagonist | DT40 TDP1 CPT | IL1B secr inh | DRD3 agonist
COc1ccc(OC)c(NC(=O)c2cnc(Nc3ccccc3OC)c3ccccc23)c1 | 5.8µM* | 35µM* | 8 | 5.2µM* | -10 | 15
COc1ccc(-c2noc(CCC(=O)NC3CCCCCC3)n2)cc1 | 1% | -1% | -1 | ? | 21 | 6
Cc1ccc(-n2ncc(C(=O)Nc3ccc4c(c3)OCO4)c2C2CCN(C(=O)OC(C)(C)C)CC2)cc1 | 21µM* | -1% | / | 21µM* | / | 0
CCCCCCCCOC(=O)c1c(CSC(=N)N)n(C)c2cc(Br)c(OC(C)=O)cc12 | 7.3µM* | -1% | 21 | 6.5µM* | -3 | 3
COc1ccc(Cc2nc3ccc(C(=O)NCCc4ncccc4C)cc3o2)cc1OC | 23µM* | 1% | -5 | 21µM* | -5 | -4
Fc1cccc(Cl)c1C1SCc2nc3ccccc3n21 (stereo unspecified) | 15µM* | -2% | 0 | 16µM* | 24 | -9
CC(C)(C)C(=O)CSc1nc2ccsc2c(=O)n1Cc1ccccc1Cl | 15µM* | -8% | / | 21µM* | / | -3
O=C(Cc1ccc([N+](=O)[O-])cc1)NCc1ccccc1Cl | -15% | 11µM* | 4 | -16% | 3 | -2
CC(=O)Nc1sc(C)c(C)c1C(=O)OCC(=O)NC(C)c1ccccc1 (stereo unspecified) | ? | 14% | -6 | ? | 1 | 5
C[C@@H]1COC(=O)[C@@H](Cc2ccc(F)cc2)C/C=C\C[C@H](CC(=O)N(CCO)Cc2ccccc2)C(=O)N1 | ? | 1% | -3 | ? | -8 | -22
O=C(Nc1cnn(Cc2ccc(Cl)cc2)c1)c1ccc([N+](=O)[O-])cc1 | ? | 0% | -26 | ? | ? | 3
Cc1c(C(=O)Nc2cccc(Cl)c2)oc2ccc(S(=O)(=O)N(C)C3CCCCC3)cc12 | 21µM* | 20µM* | / | ? | / | 4
CCOc1ccc(NC(=O)c2ccc(F)c(S(=O)(=O)N3CCN(c4ccccn4)CC3)c2)cc1 | 16µM* | -11% | -22 | ? | -6 | -2
CC(=O)Nc1ccc(NC(=O)C(C)OC(=O)/C=C/c2cn(-c3ccccc3)nc2-c2cccnc2)cc1 (stereo unspecified) | 21µM* | -5% | 12 | ? | ? | 4
COc1ccc(NC(=O)c2c(NCc3cccc(F)c3)sc3c2CCCC3)c(OC)c1 | ? | -2% | / | ? | / | -5
c1ccc(N2CCN(c3ccccc3)C2c2cccnc2)cc1 | ? | -3% | -9 | ? | -21 | -7
CS(=O)(=O)c1ccc2nc(NC(=O)c3ccc(N4C(=O)CCC4=O)cc3)sc2c1 | -32% | / | -3 | ? | -4 | 1
Cc1cc(SCC(=O)NCc2ccc(F)cc2)nc(=O)[nH]1 | -4% | 0% | / | 4% | / | -17
COc1ccc(C2c3c(ccc4ccccc34)Oc3ncn4nc(Cc5ccccc5)nc4c32)cc1OC (stereo unspecified) | ? | ? | 10 | -11% | -11 | -3
